Assay outcomes: PubChem, several laboratories
Rtt109 HAT inh: inhibitors of Candida albicans Rtt109/Vps75 histone acetyltransferase. Q5AAJ8. purified Rtt109/Vps75, ThioGlo CoA-SH fluorescence, 4 h. inhibition, % at 34.9 µM. 330,000 compounds, 0.16% hits;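 active = inhibition of at least 50% in every replicate; inconclusive = best replicate reaches 50% inhibition but some replicates fall short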
rCAG RNA binder: r(CAG) repeat RNA binding | TO-PRO-1 dye displacement fluorescence | inhibition, % at 3 µM | 370,000 compounds, 1.3% hits | AID 651821;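 active = inhibition above the plate cutoff, the mean of all test compounds on that plate plus 3 SD, cut at about 35% in these data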;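 also: 0% = DMSO alone and 100% = 100 µM mitoxantrone as full dye displacement; higher means more dye released from RNA so lower well fluorescence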
PRMT1 inh: blocks human protein arginine methyltransferase 1 | AID 652257 | Q99873 | recombinant PRMT1, activity-based probe fluorescence polarization | 370,000 compounds, 1.3% hits | inhibition, % at 2.79 µM;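 active = inhibition above about 21% made by adding two undisclosed values, limit read from the data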
ABHD5-PLIN5 inh: inhibitors of human ABHD5-perilipin-5 interaction; Q00G26+Q8WTS1; Split G. princeps luciferase complementation, luminescence, 4 h; inhibition, % at 4 µM; 360,000 compounds, 0.78% hits;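 active = inhibition above the mean inhibition across every tested compound plus 3 SD, cut at about 22% in these data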;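 also: 0% = DMSO only wells and the 100% control is not disclosed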
ALR inh: inhibitors of human sulfhydryl oxidase ALR; P55789; AID 485317; 290,000 compounds, 3.8% hits; inhibition, % (test concentration not listed); purified ALR, DTT oxidation, H2O2 HRP-luminol luminescence;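 active = mean replicate inhibition above about 79%, with every replicate also reaching it, limit read from the data; inconclusive = only one of the two criteria met; inactive = mean below limit and not every replicate reaching it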
LANA-H2A inh: blocks KSHV LANA binding to histone H2A/H2B; Q9QR71; cell-free LANA-H2A/H2B peptide, fluorescence polarization; inhibition, % (concentration not given with the values); 320,000 compounds, 0.6% hits; AID 2629; in the data active = inhibition mostly above about 10%, no sharp cut-off; inactive = mostly below about 6.7%
Target sequence (Q9QR71 whole entry, looked up): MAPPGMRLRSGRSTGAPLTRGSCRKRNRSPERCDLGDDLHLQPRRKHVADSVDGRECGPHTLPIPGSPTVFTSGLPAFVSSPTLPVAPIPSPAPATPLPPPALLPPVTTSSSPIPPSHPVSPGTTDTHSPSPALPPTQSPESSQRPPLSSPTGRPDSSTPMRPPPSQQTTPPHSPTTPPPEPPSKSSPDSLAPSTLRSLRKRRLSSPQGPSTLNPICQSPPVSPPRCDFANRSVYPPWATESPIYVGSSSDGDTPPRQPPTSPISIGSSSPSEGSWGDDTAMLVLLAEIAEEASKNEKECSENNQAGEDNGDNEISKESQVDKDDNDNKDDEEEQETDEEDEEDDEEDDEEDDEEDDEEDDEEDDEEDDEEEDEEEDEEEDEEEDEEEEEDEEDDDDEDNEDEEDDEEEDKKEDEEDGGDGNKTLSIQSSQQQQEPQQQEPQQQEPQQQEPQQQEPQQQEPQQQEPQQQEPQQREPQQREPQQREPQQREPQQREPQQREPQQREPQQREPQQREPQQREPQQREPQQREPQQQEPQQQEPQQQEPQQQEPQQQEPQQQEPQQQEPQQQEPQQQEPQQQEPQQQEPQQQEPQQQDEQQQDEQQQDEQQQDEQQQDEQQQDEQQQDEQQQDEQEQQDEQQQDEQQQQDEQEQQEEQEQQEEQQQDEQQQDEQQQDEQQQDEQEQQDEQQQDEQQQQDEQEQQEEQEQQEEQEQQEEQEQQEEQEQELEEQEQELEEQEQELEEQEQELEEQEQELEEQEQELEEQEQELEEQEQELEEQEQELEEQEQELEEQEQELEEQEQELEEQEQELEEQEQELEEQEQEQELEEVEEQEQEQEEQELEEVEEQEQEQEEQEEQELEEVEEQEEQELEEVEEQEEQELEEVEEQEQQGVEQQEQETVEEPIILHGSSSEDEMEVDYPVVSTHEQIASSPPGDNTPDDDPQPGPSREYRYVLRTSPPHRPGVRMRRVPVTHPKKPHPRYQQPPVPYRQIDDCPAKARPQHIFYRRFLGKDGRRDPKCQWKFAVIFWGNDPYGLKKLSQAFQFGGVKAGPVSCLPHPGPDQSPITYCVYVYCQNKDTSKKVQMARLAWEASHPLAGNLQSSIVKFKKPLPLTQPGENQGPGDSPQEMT
The depositor's hits bear a star; ? = inconclusive; / = no result given. In the library only some 5.9% were active in any assay of this set; here they are far more common.

SMILES	Rtt109 HAT inh	rCAG RNA binder	PRMT1 inh	ABHD5-PLIN5 inh	ALR inh	LANA-H2A inh
Cc1ccc(S(=O)(=O)NC2CC2)cc1	-10.5	0.5	3.3	2.4	2.6	-3.1
COc1ccc(N2CCN(C(=O)C3(S(=O)(=O)c4ccc(C)cc4)CC3)CC2)cc1	3.8	-6.3	2.2	-1.6	85.7*	2.7
Cc1cccc(C)c1NC(=O)C(c1ccccc1)n1c(-c2ccccc2)nc2ccccc21 (centres undefined)	/	4.6	-0.7	-1.4	/	/
O=C(CSC1=NS(=O)(=O)c2ccccc21)Nc1ccccc1	9.9	1.6	62.7*	-29.7	98.7*	-2.4
CN(C(=O)c1cccc(NC(=O)C2CCN(C(=O)OC(C)(C)C)CC2)c1)C1CCCCC1	0.6	-6.6	-0.6	4.8	-0.4	0.6
Nc1cccc(-c2c[nH]c3ncc(-c4cccnc4)cc23)c1	-10.0	/	/	-0.6	/	/
COc1ccc(C[C@H]2c3cc(O)c(OC)cc3CC[N+]2(C)[O-])cc1O (some centres undefined)	2.8	1.2	7.8	-2.9	95.2*	-5.2
CCCCCCCCCCCCCCCC[N+](C)(C)CCN(Cc1ccc(OC)cc1)c1ncccn1	87.7*	/	/	17.7	19.4	-11.7
Cc1cccc(N2CCN(C(=O)CCn3c(=O)[nH]c4ccsc4c3=O)CC2C)c1 (centres undefined)	3.7	-2.1	-1.2	-10.6	99.1*	0.1
O=C(c1cccs1)N1CCN(c2ccc(F)cc2)CC1	-21.7	-2.1	-1.2	0.0	/	5.8
COc1cccc(OCC(C)CN2CCC(C(O)(c3ccccc3)c3ccccc3)CC2)c1 (centres undefined)	/	12.5	2.4	/	/	/
COc1ccc(-c2nc(CS(=O)CC(=O)NCc3ccc(F)cc3)c(C)o2)cc1 (centres undefined)	2.1	-0.2	1.4	-0.9	98.5*	0.5
COc1ccc(NC(=O)CSc2nnc(-c3ccccc3)n2N)cc1	59.4*	-3.1	-1.1	6.7	-8.5	9.6
Fc1c(-c2ccc3ncnc(NCc4cccs4)c3c2)ccc2c1OCO2	/	/	-1.7	/	/	/
COc1ncnc2c1ncn2CCCN1CCN(C(=O)C2CC2)CC1	/	1.2	2.5	3.5	/	/
Cc1ccc(S(=O)(=O)Nc2c(C)nc3nc(C)[nH]n3c2=O)cc1	-3.7	3.1	5.2	0.6	/	2.2
O=C(CSc1ccc(-c2ccccc2)nn1)c1cccs1	4.7	0.8	5.5	-0.1	91.9*	1.3
CCN(c1ccc(OC)cc1)S(=O)(=O)c1nnc(NC(=O)COc2ccc(C)cc2)s1	56.6*	/	/	6.1	-8.3	9.4
COC(=O)[C@]1(C)CN(C(=O)OC(C)(C)C)C2=C1C(=O)C[C@](C)(C(=O)OC(C)(C)C)C2	/	-1.0	4.7	/	/	/
O=C(O)/C=C/C(=O)Nc1ccc(O)cc1	5.1	-1.8	18.8	-2.2	98.1*	-0.1
COC(=O)C1=CC(=O)N2CCN=C2S1	/	3.0	-0.1	/	/	/
CCN(CC)S(=O)(=O)N1CCC(C(=O)NCc2ccc(C)cc2)CC1	-0.1	-7.1	2.6	-3.9	-2.6	-0.3
COc1ccc(CN2C(=O)C3C4C=CC(C4)C3C2=O)cc1 (centres undefined)	-0.8	-1.3	1.5	-3.9	99.9*	1.9
Cc1ccc(NC(=O)c2cccc(C(=O)Nc3ccc(C)cc3C(=O)O)c2)c(C(=O)O)c1	/	23.9	3.1	7.7	98.6*	2.1
S=c1nccc(-c2ccc3c(c2)CCO3)[nH]1	31.2	3.6	11.1	4.5	98.0*	6.0
SMILES	Rtt109 HAT inh	rCAG RNA binder	PRMT1 inh	ABHD5-PLIN5 inh	ALR inh	LANA-H2A inh
Cc1cc(Oc2ncccc2[N+](=O)[O-])c2cc(Cl)ccc2n1	-6.3	-1.7	2.5	-1.0	97.2*	6.0
COc1ccc(N2CCN(C(=O)c3cccc(NC4=NC5CS(=O)(=O)CC5S4)c3)CC2)cc1 (centres undefined)	9.1	-1.1	-0.1	-11.3	93.3*	2.8
c1ccc(Cn2cc(CCOCc3ccccn3)c3ccccc32)cc1	/	6.8	5.2	/	/	/
CCc1nc(Sc2nnnn2-c2ccccc2)c2c3c(sc2n1)CCCC3	-6.5	-1.0	1.8	-5.6	9.6	-11.7
Cc1cc(O)cc(=O)n1-c1cc(Cl)cc(Cl)c1	/	5.8	-1.7	/	/	/
CN1C(=O)[C@@]2(C3=C(CCCC3=O)OC3=C2C(=O)OC2(CCCCC2)C3)c2ccccc21	/	1.9	-1.0	/	/	/
COC(=O)c1ccccc1NC(=S)NC(=O)c1ccc2c(c1)OCO2	5.6	-2.4	5.0	4.7	98.1*	-11.8
Cn1c(C(=O)N2CCCC(Nc3ccc(F)cc3)C2)cc2ccccc21 (centres undefined)	1.7	1.6	-1.2	-1.6	41.5	-5.9
Cc1ccccc1NC(=O)CN1C(=O)COc2ccc(S(=O)(=O)N3CCCC3)cc21	-3.1	1.1	0.3	-4.6	-2.7	13.8*
O=C(NC(CC(=O)N1CCN(c2ccccc2O)CC1)c1ccccc1)c1ccccc1Cl (centres undefined)	11.1	7.9	-2.6	-3.5	99.4*	-6.1
CCOCC(=O)Nc1nc2ccccc2s1	3.8	-0.8	2.9	-3.7	86.5*	-2.8
O=C(Nc1ccccc1N1CCOCC1)c1cccc(S(=O)(=O)Nc2ccccc2F)c1	4.3	36.6*	-4.1	-13.8	2.9	-0.1
CN(C)c1ccc(/C=C(\NC(=O)c2ccccc2)C(=O)NCCCN2CCOCC2)cc1	7.1	-6.5	-1.1	-3.8	98.4*	1.4
CCc1cc(=O)[nH]c(SCc2cccnc2)n1	-0.2	/	/	-3.5	98.3*	6.8
O=C(Nc1cccc(S(=O)(=O)Nc2ccccc2F)c1)c1ccco1	-1.7	5.8	6.7	-4.3	-1.8	-1.6
CCN(CC)C(=O)CC[C@H]1CC[C@]2(CCCN(C3CCCCC3)C2)O1	/	2.6	0.1	/	/	/
COc1cc(NC(=S)NC(=O)c2cccs2)ccc1NC(=O)C(C)C	-25.0	-2.6	2.2	1.6	5.1	36.5*
CC1CCc2c(sc(N)c2C(N)=O)C1 (centres undefined)	50.5*	11.4	13.8	-9.0	-23.4	-2.7
NC(=O)c1ncn([C@@H]2O[C@H](C(=O)N[C@H](Cc3c[nH]c4ccccc34)C(=O)N3CCN(C(=O)N4CCCCC4)CC3)[C@@H](O)[C@H]2O)n1	/	-0.6	-1.5	/	/	/
O=C(CSc1nc2ccccc2nc1N1CCCC1)N1CCN(c2cccc(C(F)(F)F)c2)CC1	/	6.3	0.1	/	/	/
Cc1ccc(-c2nc(CS(=O)CC(=O)NCCN3CCCCCC3)c(C)o2)cc1 (centres undefined)	16.7	-4.6	-0.2	-7.1	98.5*	10.2
Cc1cc(C(=O)OCC(=O)Nc2ccccc2C#N)c(C)o1	8.3	-2.1	-1.3	-0.3	/	/
COc1ccc(C2(C)NC(=O)N(CC(=O)NCc3ccccc3)C2=O)cc1OC (centres undefined)	-0.2	-0.3	-1.5	-0.4	/	24.8*
O=C(N/N=C/c1ccc[nH]1)c1ccc(COc2cccc3cccnc23)cc1	-11.5	2.9	4.0	-7.2	/	12.6
CCc1nn(CC(=O)Nc2cc(C)ccc2C)c(=N)s1	-0.5	-1.1	-5.4	-3.0	-6.0	-0.9
COC(=O)c1ccc(NC(=O)COc2ccc([N+](=O)[O-])cc2)cc1	3.3	-3.4	6.0	-5.5	/	19.8*
